From PubChem BioAssay (NCATS)
Results filed as inconclusive are left out. Unless noted, calls come from the whole dose curve; as a rule, active = well fitted curve in either direction with a large enough effect (not every such curve was filed as active); inconclusive = small, poorly fitted or top-dose-only effect, or another doubt; inactive = flat fitted curve, though single readings scatter.

Experiments:
[1] = AP1 Signaling Pathway (AID 357); conditions: ME-180 AP-1-bla reporter, EGF-induced, beta-lactamase ratio, 5 h; at 17.2 µM (top of the series) unless noted;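 note: ME-180 reporter cells stimulated with EGF at its EC50 level; % is set by controls: 0 for no effect and ±100 for the full control effect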
Outline: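 Cells are seeded overnight, exposed to compound titrations and an EC50 level of EGF for 5 hours at 37 °C, then loaded with CCF4 dye for 2.5 hours. Beta-lactamase activity under the AP-1 element is read as a blue/green ratio.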

[2] = Stat Signaling Pathway (AID 446); conditions: ME-180 (cervical carcinoma) SIE beta-lactamase reporter, IL-6 stimulated, 5 h; at 17.2 µM (top of the series) unless noted;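 note: ME-180 cervical cancer cells given 40 pM IL-6 alongside compound; SIE-controlled beta-lactamase reporter measured as 460/530 nm FRET emission ratio; % is set by controls: 0 for no effect and ±100 for the full control effect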
Outline: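 Normalization used AC90 stimulation (300 pM IL-6) and AC90 inhibition (125 nM pan-JAK inhibitor at 40 pM IL-6). The underlying signal is SIE-driven beta-lactamase in ME-180 cells after 5 h IL-6 exposure with compound.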

[3] = target: Glucocorticoid receptor (Homo sapiens) (UniProt P04150); test: GR-GFP Redistribution (AID 450;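 active = compounds whose dose series gives a full or clear partial fitted curve of increased nuclear translocation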; note: potency is the fitted concentration of half-maximal effect)
Sequence of Glucocorticoid receptor (Homo sapiens) (P04150 whole entry, looked up): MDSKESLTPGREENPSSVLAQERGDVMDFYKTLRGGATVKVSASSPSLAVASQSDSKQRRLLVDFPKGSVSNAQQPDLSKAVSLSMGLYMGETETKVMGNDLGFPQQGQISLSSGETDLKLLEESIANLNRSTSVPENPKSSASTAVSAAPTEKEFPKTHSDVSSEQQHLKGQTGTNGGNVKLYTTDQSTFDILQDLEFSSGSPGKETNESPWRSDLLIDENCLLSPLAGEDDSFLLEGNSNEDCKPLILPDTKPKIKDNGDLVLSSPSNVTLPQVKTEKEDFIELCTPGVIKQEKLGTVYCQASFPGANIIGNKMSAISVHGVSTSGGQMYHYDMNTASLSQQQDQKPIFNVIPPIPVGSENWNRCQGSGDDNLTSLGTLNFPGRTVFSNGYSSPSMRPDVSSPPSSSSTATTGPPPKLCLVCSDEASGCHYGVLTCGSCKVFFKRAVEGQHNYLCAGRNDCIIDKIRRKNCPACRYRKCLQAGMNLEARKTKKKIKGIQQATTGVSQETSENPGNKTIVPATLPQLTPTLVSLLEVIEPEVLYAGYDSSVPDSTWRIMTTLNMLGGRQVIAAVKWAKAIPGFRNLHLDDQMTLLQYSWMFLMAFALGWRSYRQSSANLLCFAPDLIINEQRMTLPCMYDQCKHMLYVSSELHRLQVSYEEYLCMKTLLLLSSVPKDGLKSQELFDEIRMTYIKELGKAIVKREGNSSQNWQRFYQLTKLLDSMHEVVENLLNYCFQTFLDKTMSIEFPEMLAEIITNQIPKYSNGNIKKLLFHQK

CCOC(=O)c1[nH]c2ccc(F)cc2c1N=C(C)N(CC)CC
inactive: activity change, negative = inhibition [1] 4.09% | activity, negative = inhibition [2] 5.12% | Potency [3] > 20.6 µM

COc1cc2c(C(=O)N3CCN(c4ccccc4)CC3)c(C)oc2cc1Br
inactive: activity change, negative = inhibition [1] 3.59% | activity, negative = inhibition [2] -12.8% | Potency [3] > 20.6 µM

COc1ccc2c(c1OC)C(=O)N1c3ccccc3C(=O)N(c3ccccc3F)C21 (centres undefined)
inactive: activity change, negative = inhibition [1] -4.99% | activity, negative = inhibition [2] -18.4% | Potency [3] > 20.6 µM

CCOC(=O)c1ccc(N=CC2=C(O)CC(c3ccco3)CC2=O)cc1 (centres undefined)
inactive: activity change, negative = inhibition [1] 2.87% | activity, negative = inhibition [2] -4% | Potency [3] > 20.6 µM

Cc1c(O)c(CN2CCCCC2)cc2c3c(c(=O)oc12)CCC3
inactive: activity change, negative = inhibition [1] 6.76% | activity, negative = inhibition [2] -1.68% | Potency [3] > 20.6 µM

Cc1ccc(-c2ccc(/C=N/c3ncn[nH]3)o2)cc1Cl
inactive: activity change, negative = inhibition [1] 1.81% | activity, negative = inhibition [2] -7.79% | Potency [3] > 20.6 µM

C=CCSc1nnc2n(-c3ccccc3OC)c(=O)c3c4c(sc3n12)CCC4
inactive: activity change, negative = inhibition [1] 7% | activity, negative = inhibition [2] 6.42% | Potency [3] > 20.6 µM

CC1CN(C2CCN(C(=O)c3ccccc3)CC2)CC(C)O1 (centres undefined)
inactive: activity change, negative = inhibition [1] -5.21% | activity, negative = inhibition [2] 3.62% | Potency [3] > 20.6 µM

N#CC(C(=O)NC1CCCCC1)c1nc2ccccc2nc1N1CCN(c2ccccc2F)CC1 (centres undefined)
inactive: activity change, negative = inhibition [1] -12.2% | activity, negative = inhibition [2] -5.87% | Potency [3] > 20.6 µM

Cc1ccc(NC(=O)CSC2=C(C#N)C(c3ccco3)C3=C(CCCC3=O)N2)cc1 (centres undefined)
inactive: activity change, negative = inhibition [1] -26.3% | activity, negative = inhibition [2] 30.5% | Potency [3] > 20.6 µM

CC1CCc2cc(F)cc3c(O)c(C(=O)NCc4ccco4)c(=O)n1c23 (centres undefined)
inactive: activity change, negative = inhibition [1] -28.9% | activity, negative = inhibition [2] -2.44% | Potency [3] > 20.6 µM

CCSc1nc2sc3c(c2c(=O)n1C1CCCCC1)CCN(C)C3
inactive: activity change, negative = inhibition [1] 4.46% | activity, negative = inhibition [2] 24.3% | Potency [3] > 20.6 µM

CCOC(=O)C1CCN(c2nc3ccccc3nc2C(C#N)C(=O)OCCOC)CC1 (centres undefined)
inactive: activity change, negative = inhibition [1] -17.6% | activity, negative = inhibition [2] -9.08% | Potency [3] > 20.6 µM

CCCCCn1c2nc3ccccc3nc2c2c(=O)n(CC(C)C)cnc21
inactive: activity change, negative = inhibition [1] 2.71% | activity, negative = inhibition [2] -12.9% | Potency [3] > 20.6 µM

COCCCNc1nc(-c2ccncc2)nc2ccccc12
inactive: activity change, negative = inhibition [1] -12.4% | activity, negative = inhibition [2] -12.9% | Potency [3] > 20.6 µM

CCOC(=O)CSC1=C(C#N)C(=O)NC2(CCCCC2)S1
inactive: activity change, negative = inhibition [1] -9.68% | activity, negative = inhibition [2] 8.1% | Potency [3] > 20.6 µM

CCN(CC)Cc1cc(C(C)=O)ccc1OCC(C)C
inactive: activity change, negative = inhibition [1] 23.1% | activity, negative = inhibition [2] 13.1% | Potency [3] > 20.6 µM

O=C(Nc1nc(NC(=O)c2ccco2)n(-c2ccccc2)n1)c1ccccc1
inactive: activity change, negative = inhibition [1] -13.5% | activity, negative = inhibition [2] -22.6% | Potency [3] > 20.6 µM

Cn1c(=O)c2c3c(sc2n2c(SCC(=O)c4ccc(Cl)cc4)nnc12)COC(C)(C)C3
inactive: activity change, negative = inhibition [1] -6.68% | activity, negative = inhibition [2] -0.164% | Potency [3] > 20.6 µM

CCCCNC(=O)C(C#N)c1nc2ccccc2nc1N1CCN(c2ccccc2F)CC1 (centres undefined)
inactive: activity change, negative = inhibition [1] -4.46% | activity, negative = inhibition [2] 0.859% | Potency [3] > 20.6 µM

CC1(C)Cc2c(sc3c2C2=NCCN2C=N3)CO1
inactive: activity change, negative = inhibition [1] 12.7% | activity, negative = inhibition [2] 1.72% | Potency [3] > 20.6 µM

CCN1CC2=C(OC(N)=C(C#N)C2c2ccccc2)/C(=C\c2ccccc2)C1 (centres undefined)
inactive: activity change, negative = inhibition [1] -16.4% | activity, negative = inhibition [2] -29.2% | Potency [3] > 20.6 µM

CCCCNC(=O)C(C#N)c1nc2ccccc2nc1N1CCN(Cc2ccc3c(c2)OCO3)CC1 (centres undefined)
inactive: activity change, negative = inhibition [1] -18.8% | activity, negative = inhibition [2] -8.12% | Potency [3] > 20.6 µM

O=C1OC(Nc2ccc(Br)cc2F)c2ccccc21 (centres undefined)
inactive: activity change, negative = inhibition [1] 0.165% | activity, negative = inhibition [2] 2.24% | Potency [3] > 20.6 µM

COc1ccc(N/C=C(\C#N)c2nc3ccccc3n2C)c(OC)c1
inactive: activity change, negative = inhibition [1] -21.3% | activity, negative = inhibition [2] -22% | Potency [3] > 20.6 µM

CCCCC(=O)C1CCN(Cc2ccccc2)CC1
inactive: activity change, negative = inhibition [1] 4.33% | activity, negative = inhibition [2] 3.33% | Potency [3] > 20.6 µM

CN(Cc1c(O)ccc2c1oc(=O)c1ccccc12)C1CCCCC1
inactive: activity change, negative = inhibition [1] 2.27% | activity, negative = inhibition [2] 4.77% | Potency [3] > 20.6 µM

CCOP(=O)(c1ccccc1)c1nc(-c2ccccc2C)oc1N1CCCCC1 (centres undefined)
inactive: activity change, negative = inhibition [1] -1.96% | activity, negative = inhibition [2] 0.694% | Potency [3] > 20.6 µM
